{"source": "PubChem BioAssay (Tox21)", "note": "Where “and” joins values, the source holds several entries; their conditions need not be identical. Equal values may be shown once. Results filed as inconclusive are left out. Entries that show only a call come without a potency. The source holds several records for some structures; these can differ, active in one and inactive in another. Calls of active or inactive are those of the source. Calls follow the shape of the dose curve; as a rule, active = well fitted cell-killing curve with a large enough effect in the repeat runs; inconclusive = weak or mixed curves, or effect the other way; inactive = flat fitted curve, though single readings scatter. Potency is read from the fitted curve at half-maximal effect.", "data": [{"assay": "Caspase-3/7 induction in HepG2 cells by small molecules, qHTS cell viability counter screen (AID 1346981); also: nearly all actives have a fitted effect of over 30% in size", "settings": "CellTiter-Fluor fluorescence, 17 h; series mostly up to 92.4 µM", "description": "U.S. Tox21 Program National Center for Advancing Translational Sciences [NCATS] NIH Chemical Genomics Center [NCGC] U.S. Environmental Protection Agency [EPA] National Institutes of Environmental Health Sciences [NIEHS] National Toxicology Program [NTP] U.S. Food and Drug Administration [FDA] Tox21 Assay Overview: Apoptosis is a process of programmed cell death and plays a central role in the development of multicellular organisms. It is a highly regulated process and induces cell death by activating caspases, which are the members of cysteine aspartic acid-specific protease (caspase) family. Caspases involved in apoptosis are classified by their mechanism of action as initiator caspases (caspase-2, -8, -9 and -10) and executioner caspases (caspase-3, -6, and -7). Inhibition of apoptosis results in number of cancers, autoimmune diseases, inflammatory diseases and viral infection. To identify small molecule compounds that induce apoptosis, a homogeneous, luminescent Caspase-Glo 3/7 assay was used. Wild type HepG2 cells were used to screen Tox21 libraries for identifying caspase-3/7 activity inducers. Also cytotoxicity of the compounds was tested in parallel by measuring the cell viability using CellTiter-Fluor assay system in the same wells.\nTox21 Assay Protocol Summary: HepG2 cells were dispensed at 2,000 per well in 5uL of culture medium into white solid bottom 1536-well plates (Corning Life Sciences, Corning, NY) using a Multidrop Combi (Thermo Scientific, Waltham, MA) dispenser. The assay plates were incubated at 37 C and 5% CO2 for 5hr, and then 23nL of compounds dissolved in DMSO and positive control were transferred using a Pintool station ([…], San Diego, CA). The assay plates were incubated at 37C and 5% CO2 for 17hr. For cytotoxicity read, after 16hr incubation at 37C, 1uL CellTiter-Fluor reagent (Promega Corporation, Madison, WI) was added to each well of the assay plates using Flying Reagent Dispenser (FRD, Aurora Discovery, San Diego, CA). After 1hr incubation at 37C and 5% CO2, the fluorescence signal was quantified using a ViewLux plate reader (PerkinElmer, Shelton, CT).", "values": [{"smiles": "[CH3][Sn]([Cl])([Cl])[Cl]", "Potency": "inactive"}, {"smiles": "CCCCOCCOC(C)=O", "Potency": "inactive"}, {"smiles": "CCCCOC(=O)COC(=O)c1ccccc1C(=O)OCCCC", "Potency": "inactive"}, {"smiles": "N#CCCCCC#N", "Potency": "inactive"}, {"smiles": "CCNc1nc(Cl)nc(NC(C)(C)C#N)n1", "Potency": "inactive"}, {"smiles": "C[N+](C)(C)C", "Potency": "inactive"}, {"smiles": "CC(C)(C#N)N=NC(C)(C)C#N", "Potency": "inactive"}, {"smiles": "Cc1cccc(N=Nc2ccc(N(C)C)cc2)c1", "Potency": "27.8 µM (active) and 8.63 µM (active)"}, {"smiles": "ClC(Cl)(Cl)Br", "Potency": "inactive"}, {"smiles": "CC1CC(=O)O1", "note": "(stereo not given)", "Potency": "inactive"}, {"smiles": "C=C(C)C#N", "Potency": "inactive"}, {"smiles": "CCCCSP(=O)(SCCCC)SCCCC", "Potency": "inactive"}, {"smiles": "c1ccc(C2CO2)cc1", "note": "(stereo not given)", "Potency": "inactive"}, {"smiles": "CCCCCCCC[N+](C)(CCCCCCCC)CCCCCCCC", "Potency": "61 µM (active) and 15.4 µM (active) and 21.7 µM (active)"}, {"smiles": "CC(C)Nc1nc(Cl)nc(NC(C)C)n1", "Potency": "inactive"}, {"smiles": "CC(C)CON=O", "Potency": "inactive"}, {"smiles": "CC(C)=CC1C(C(=O)OCc2cccc(Oc3ccccc3)c2)C1(C)C", "note": "(stereo not given)", "Potency": "inactive"}, {"smiles": "Clc1ccc(C(Cl)(Cl)Cl)cc1", "Potency": "inactive"}, {"smiles": "CC(C)(c1ccccc1)c1ccc(O)cc1", "Potency": "inactive"}, {"smiles": "C[N+](C)(C)CC(=O)O", "Potency": "inactive"}, {"smiles": "CC(C)(c1ccc(OCC2CO2)cc1)c1ccc(OCC2CO2)cc1", "note": "(stereo not given)", "Potency": "inactive"}, {"smiles": "CCOP(=S)(OCC)OP(=S)(OCC)OCC", "Potency": "inactive"}, {"smiles": "COC(=O)Nc1nc2ccccc2[nH]1", "Potency": "inactive"}, {"smiles": "CCCCOCC1CO1", "note": "(stereo not given)", "Potency": "inactive"}, {"smiles": "CCCCCCCCCc1ccc(O)cc1", "Potency": "43.3 µM (active)"}, {"smiles": "CC[n+]1c(-c2ccccc2)c2cc(N)ccc2c2ccc(N)cc21", "Potency": "38.4 µM (active) and 23.7 µM (active)"}, {"smiles": "O=S(=O)(O)C(F)(F)C(F)(F)C(F)(F)C(F)(F)C(F)(F)C(F)(F)C(F)(F)C(F)(F)F", "Potency": "inactive"}, {"smiles": "COP(=S)(OC)Oc1ccc(Sc2ccc(OP(=S)(OC)OC)cc2)cc1", "Potency": "inactive"}, {"smiles": "Nc1ccc2ccccc2c1", "Potency": "inactive"}, {"smiles": "Oc1ccc(Cl)cc1Cc1ccccc1", "Potency": "61.9 µM (active) and inactive"}, {"smiles": "O=C(O)c1nn(Cc2ccc(Cl)cc2Cl)c2ccccc12", "Potency": "inactive"}, {"smiles": "O=C(O)CF", "Potency": "inactive"}, {"smiles": "CCC/C=N/O", "Potency": "inactive"}, {"smiles": "Nc1ncn[nH]1", "Potency": "inactive"}, {"smiles": "CCNCC", "Potency": "inactive"}, {"smiles": "CN(C)c1nc(=O)n(C2CCCCC2)c(=O)n1C", "Potency": "inactive"}, {"smiles": "Oc1ccc(Cl)cc1Cl", "Potency": "inactive"}, {"smiles": "C=CC(Cl)CCl", "note": "(stereo not given)", "Potency": "inactive"}, {"smiles": "CNC(=O)CSP(=S)(OC)OC", "Potency": "inactive"}, {"smiles": "CC1=C(C(=O)Nc2ccccc2)SCCO1", "Potency": "inactive"}]}]}
